# Reference: PubChem BioAssay AID1159580 (chemical genetic matrix, 2015)
# In all, about 5,500 compounds went through this assay and about 2,000 (36%) were called active. Roughly 18% stayed inconclusive and do not appear here. The list shows a part of the results. A number with no mark means an inactive call. Rule as the data show it: active = normalized growth mostly below about 0.91 (no sharp cut-off); inconclusive = no clear call, values can overlap the other calls; inactive = mostly above about 0.92.
# Assay: chemical genetic growth profiling, strain panel (AID 1159580);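 also: tested at 20 µM; growth read once vehicle control cultures reached saturation at 30 °C; 1 = growth at the plate median or of vehicle wells; lower values mean less growth of the strain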
# Conditions: S. cerevisiae deletion strains, growth OD
# [1] = locus YDL101C, strain DUN1, hits give low values
# [2] = locus YHR030C, strain SLT2, hits give low values
smiles,measurement,setting,value
Cc1c(-n2cccc2)cc2c(c1[N+](=O)[O-])C(C)(C)CC2(C)C,normalized growth,"locus YAL013W, strain DEP1, hits give low values",1.01
same,normalized growth,"locus YBR229C, strain ROT2, hits give low values",1.01
same,normalized growth,"locus YCL061C, strain MRC1, hits give low values",1.01
same,normalized growth,[1],1.02
same,normalized growth,"locus YDR150W, strain NUM1, hits give low values",1.02
same,normalized growth,"locus YEL061C, strain CIN8, hits give low values",1
same,normalized growth,"locus YGR078C, strain PAC10, hits give low values",1.02
same,normalized growth,[2],1.05
same,normalized growth,"locus YHR087W, strain rtc3, hits give low values",1.01
same,normalized growth,"locus YJL187C, strain SWE1, hits give low values",1.02
same,normalized growth,"locus YJR043C, strain POL32, hits give low values",1.01
same,normalized growth,"locus YJR075W, strain HOC1, hits give low values",1.05
same,normalized growth,"locus YLR039C, strain RIC1, hits give low values",1.06
same,normalized growth,"locus YLR058C, strain SHM2 (second series), hits give low values",0.994
same,normalized growth,"locus YLR085C, strain ARP6, hits give low values",1.01
same,normalized growth,"locus YLR262C, strain YPT6, hits give low values",1.07
same,normalized growth,"locus YML094W, strain GIM5, hits give low values",1.02
same,normalized growth,"locus YMR219W, strain ESC1, hits give low values",1.02
same,normalized growth,"locus YMR263W, strain SAP30, hits give low values",1
same,normalized growth,"locus YNL153C, strain GIM3, hits give low values",0.998
same,normalized growth,"locus YNL298W, strain CLA4 (second series), hits give low values",1.04
same,normalized growth,"locus YNL322C, strain KRE1, hits give low values",1.02
same,normalized growth,"locus YNR030W, strain Alg12, hits give low values",1.01
same,normalized growth,"locus YOL006C, strain TOP1, hits give low values",1.03
same,normalized growth,"locus YPL055C, strain LGE1, hits give low values",1
same,normalized growth,"locus YPL241C, strain CIN2, hits give low values",1
same,normalized growth,"locus YPR135W, strain CTF4, hits give low values",1.04
N#C/C(=N/Nc1ccc(Cl)cc1)C(N)=S,normalized growth,"locus YAR019C, strain CDC15, hits give low values",0.44 (active)
same,normalized growth,"locus YBL105C, strain PKC1, hits give low values",0.434 (active)
same,normalized growth,"locus YBR135W, strain CKS1, hits give low values",0.529 (active)
same,normalized growth,"locus YBR136W, strain MEC1, hits give low values",0.513 (active)
same,normalized growth,"locus YBR160W, strain CDC28, hits give low values",0.515 (active)
same,normalized growth,"locus YDL017W, strain CDC7, hits give low values",0.616 (active)
same,normalized growth,"locus YDL028C, strain MPS1, hits give low values",0.647 (active)
same,normalized growth,[1],0.345 (active)
same,normalized growth,"locus YDL108W, strain KIN28, hits give low values",0.617 (active)
same,normalized growth,"locus YDL132W, strain cdc53, hits give low values",0.43 (active)
same,normalized growth,"locus YDL214C, strain PRR2, hits give low values",0.176 (active)
same,normalized growth,"locus YDR052C, strain DBF4, hits give low values",0.825 (active)
same,normalized growth,"locus YDR054C, strain cdc34, hits give low values",0.325 (active)
same,normalized growth,"locus YDR226W, strain ADK1, hits give low values",0.57 (active)
same,normalized growth,"locus YDR477W, strain SNF1, hits give low values",0.155 (active)
same,normalized growth,"locus YER123W, strain YCK3, hits give low values",0.197 (active)
same,normalized growth,"locus YER133W, strain GLC7, hits give low values",0.194 (active)
same,normalized growth,"locus YFL009W, strain cdc4, hits give low values",0.468 (active)
same,normalized growth,"locus YFL029C, strain CAK1, hits give low values",0.467 (active)
same,normalized growth,"locus YFR003C, strain YPI1, hits give low values",0.644 (active)
same,normalized growth,"locus YFR019W, strain FAB1, hits give low values",0.182 (active)
same,normalized growth,"locus YFR028C, strain CDC14, hits give low values",0.577 (active)
same,normalized growth,"locus YGR040W, strain KSS1, hits give low values",0.179 (active)
same,normalized growth,"locus YGR052W, strain FMP48, hits give low values",0.204 (active)
same,normalized growth,"locus YGR092W, strain DBF2, hits give low values",0.15 (active)
same,normalized growth,[2],0.208 (active)
same,normalized growth,"locus YHR079C, strain IRE1, hits give low values",0.145 (active)
same,normalized growth,"locus YHR082C, strain KSP1, hits give low values",0.206 (active)
same,normalized growth,"locus YHR205W, strain SCH9, hits give low values",0.226 (active)
same,normalized growth,"locus YIL147C, strain SLN1, hits give low values",0.627 (active)
same,normalized growth,"locus YJL095W, strain BCK1, hits give low values",0.186 (active)
same,normalized growth,"locus YJL128C, strain PBS2, hits give low values",0.628 (active)
same,normalized growth,"locus YJL157C, strain FAR1, hits give low values",0.172 (active)
same,normalized growth,"locus YJR016C, strain ILV3, hits give low values",0.574 (active)
same,normalized growth,"locus YJR066W, strain TOR1 (second series), hits give low values",0.234 (active)
same,normalized growth,"locus YJR066W, strain TOR1, hits give low values",0.244 (active)
same,normalized growth,"locus YKL048C, strain ELM1, hits give low values",0.327 (active)
same,normalized growth,"locus YKL067W, strain YNK1, hits give low values",0.167 (active)
same,normalized growth,"locus YKL101W, strain HSL1, hits give low values",0.212 (active)
same,normalized growth,"locus YKL193C, strain SDS22, hits give low values",0.42 (active)
same,normalized growth,"locus YKL203C, strain TOR2, hits give low values",0.217 (active)
same,normalized growth,"locus YLR113W, strain HOG1, hits give low values",0.275 (active)
same,normalized growth,"locus YLR133W, strain CKI1, hits give low values",0.205 (active)
same,normalized growth,"locus YLR403W, strain SFP1, hits give low values",0.175 (active)
same,normalized growth,"locus YML070W, strain DAK1, hits give low values",0.183 (active)
same,normalized growth,"locus YMR001C, strain CDC5, hits give low values",0.475 (active)
same,normalized growth,"locus YMR205C, strain PFK2 (second series), hits give low values",0.236 (active)
same,normalized growth,"locus YMR277W, strain FCP1, hits give low values",0.352 (active)
same,normalized growth,"locus YNL006W, strain LST8, hits give low values",0.452 (active)
same,normalized growth,"locus YNL020C, strain ARK1, hits give low values",0.182 (active)
same,normalized growth,"locus YNL161W, strain CBK1, hits give low values",0.427 (active)
same,normalized growth,"locus YNL183C, strain NPR1, hits give low values",0.185 (active)
same,normalized growth,"locus YNL207W, strain RIO2, hits give low values",0.515 (active)
same,normalized growth,"locus YNL222W, strain SSU72, hits give low values",0.428 (active)
same,normalized growth,"locus YNL307C, strain MCK1 (second series), hits give low values",0.177 (active)
same,normalized growth,"locus YOL078W, strain AVO1, hits give low values",0.483 (active)
same,normalized growth,"locus YOL136C, strain PFK27, hits give low values",0.199 (active)
same,normalized growth,"locus YOR061W, strain CKA2, hits give low values",0.23 (active)
same,normalized growth,"locus YOR119C, strain RIO1, hits give low values",0.225 (active)
same,normalized growth,"locus YOR231W, strain MKK1, hits give low values",0.171 (active)
same,normalized growth,"locus YOR329C, strain SCD5, hits give low values",0.515 (active)
same,normalized growth,"locus YPL031C, strain PHO85, hits give low values",0.207 (active)
same,normalized growth,"locus YPL153C, strain RAD53, hits give low values",0.193 (active)
same,normalized growth,"locus YPL204W, strain HRR25, hits give low values",0.203 (active)
same,normalized growth,"locus YPL209C, strain IPL1, hits give low values",0.601 (active)
same,normalized growth,"locus YPL256C, strain CLN2, hits give low values",0.231 (active)
same,normalized growth,"locus YPR025C, strain CCL1, hits give low values",0.611 (active)
same,normalized growth,"locus YPR106W, strain ISR1, hits give low values",0.475 (active)
same,normalized growth,"locus YPR111W, strain DBF20, hits give low values",0.583 (active)
same,normalized growth,"strain NNK1, hits give low values",0.471 (active)
same,normalized growth,"strain TSCII, hits give low values",0.495 (active)
